Experimental data: PubChem BioAssay AID1259354 (Paczesny and Yang Labs, IUPUI and University of Michigan, 2018)
Several values for one entry are separate records, joined by “and”; a condition that tells them apart may be missing. Equal entries are not always repeated. In all, about 78,000 compounds went through this assay and about 1,800 (2.3%) were called active. Roughly 27% stayed inconclusive and do not appear here. No stated cut-off is given here; in the data, active means inhibition above about 30%; inconclusive means mostly about 10% to 28%; inactive means weaker than that. This excerpt belongs to a sample that is enriched for actives.

Target: Interleukin-1 receptor-like 1 (Homo sapiens) (UniProt Q01638)
Experiment: blocks human ST2 binding to IL-33, primary screen, biochemical, AlphaLISA (AID 1259354)
Conditions: AlphaLISA ST2-Fc/biotin-IL-33 interaction, 1 h; at 17 µM, hits give high values

Interleukin-1 receptor-like 1 (Homo sapiens), sequence (Q01638 whole entry, looked up): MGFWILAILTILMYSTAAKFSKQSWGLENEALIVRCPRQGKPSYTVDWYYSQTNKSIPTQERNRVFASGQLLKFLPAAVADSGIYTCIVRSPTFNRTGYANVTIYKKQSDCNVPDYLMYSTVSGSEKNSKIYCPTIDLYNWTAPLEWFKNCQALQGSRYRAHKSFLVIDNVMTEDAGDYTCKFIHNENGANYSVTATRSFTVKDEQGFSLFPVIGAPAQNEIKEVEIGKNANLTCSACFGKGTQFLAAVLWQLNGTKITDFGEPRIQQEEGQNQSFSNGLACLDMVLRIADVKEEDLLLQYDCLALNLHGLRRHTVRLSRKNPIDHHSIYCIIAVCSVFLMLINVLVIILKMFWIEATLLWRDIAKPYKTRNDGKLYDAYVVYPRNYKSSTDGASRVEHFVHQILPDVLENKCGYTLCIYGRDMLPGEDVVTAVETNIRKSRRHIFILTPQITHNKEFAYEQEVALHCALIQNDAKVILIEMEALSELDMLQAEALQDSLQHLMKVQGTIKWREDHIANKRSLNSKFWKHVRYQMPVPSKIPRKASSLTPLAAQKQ

Row | SMILES | inhibition
1 | O=C(Cn1c2ccccc2c(=O)c2ccccc21)Nc1ccccc1Cl | inactive
2 | O=C(CSCc1ccccc1)Nc1c(-c2ccc(F)cc2)nc2ccccn12 | inactive
3 | CCSc1nnc(NC(=O)Nc2ccc(Cl)cc2)s1 | inactive
4 | N#C/C(=C/c1ccc2c(c1)OCO2)c1nc(-c2cccc(Br)c2)cs1 | 30% (active)
5 | Cc1ccc(-n2c(SCC(=O)Nc3ccc([N+](=O)[O-])cc3)nc3c(c2=O)SCC3)cc1 | 36% (active)
6 | O=S(=O)(Nc1ccccc1Br)c1ccccc1 | inactive
7 | CCOc1ccc(C(C)=O)cc1N1C(=O)C2C3C=CC(CC3)C2C1=O (centres undefined) | inactive
8 | CN(C)C(=O)c1ccc(S(=O)(=O)NC2CCCCCC2)s1 | inactive
9 | Cc1[nH]c2ccc(CNC(=O)[C@@H](O)Cc3ccccc3)cc2c1C | inactive
10 | Cc1cc(C)c(C#N)c(SCC(=O)c2ccc3c(c2)OCO3)n1 | inactive
11 | Cc1nn(-c2cccc(Br)c2)c(C)c1[C@@H]1C=C[C@@H](NS(=O)(=O)c2ccccc2)C1 | inactive
12 | O=[N+]([O-])c1cnc(N2CCN(Cc3ccccc3)CC2)c([N+](=O)[O-])c1 | 30% (active)
13 | COc1ccc(C2C(=C(O)c3ccc(Cl)cc3)C(=O)C(=O)N2CCCN(C)C)c(OC)c1 (centres undefined) | inactive
14 | Nc1ccc(Oc2ccc(Cl)cc2)cc1 | 37% (active)
15 | CCOC(=O)c1sc2nc3n(c(=O)c2c1C)N=C(c1ccccc1)CS3 | inactive
16 | OC(C#Cc1ccccc1)C#Cc1ccccc1 | inactive
17 | CCOc1ccc(NC(=O)C2CCN(S(=O)(=O)c3ccc(OC)c(OC)c3)CC2)cc1 | inactive
18 | Brc1ccc(CSc2cccc3cccnc23)cc1 | inactive
19 | O=C(COc1ccc([N+](=O)[O-])cc1)Nc1ccc(N2CCCC2)cc1 | 60% (active)
20 | Cn1c(=O)cc(SCC(=O)N2CCN(C(=O)c3ccco3)CC2)c2ccccc21 | inactive
21 | CCOc1ccc(Cn2c(CNS(=O)(=O)c3cnn(C(F)F)c3C)nc3cccnc32)cc1 | inactive
22 | CCc1ccc(S(=O)(=O)N=C2C=C(Nc3ccc(OC)cc3)C(=O)c3ccccc32)cc1 | 95% (active)
23 | O=[N+]([O-])c1ccc(CN2CCN(Cc3ccccc3)CC2)s1 | inactive
24 | Cc1cccc(NC(=O)CN2C(=O)CC(c3ccccc3)=Nc3ccccc32)c1 | inactive

Row | SMILES | inhibition
25 | CCOc1ccc(S(=O)(=O)Nc2ccccc2C)c2cccnc12 | inactive
26 | O=C1CC(N2CCc3ccccc3C2)C(=O)N1c1ccc([N+](=O)[O-])cc1 (centres undefined) | inactive
27 | CCSc1ncc(CN2CC[C@@H](N(C)CCc3ccccn3)[C@H](O)C2)cn1 | inactive
28 | O=[N+]([O-])c1cc(Cl)ccc1N1CCN(c2ccc([N+](=O)[O-])c3cccnc23)CC1 | 56% (active)
29 | O=C(CN1CCN(Cc2cccc(Cl)c2)C1=O)N1CCCC1 | inactive
30 | C=CCNC(=O)c1cc2c(=O)n3cccc(C)c3nc2n1C | inactive
31 | Clc1ccc(OCCCCN2CCOCC2)c(Br)c1 | inactive
32 | O=C(C1CCCN(Cc2c[nH]c3ccccc23)C1)N1CCCCCC1 (centres undefined) | inactive
33 | O=C(COc1cccc([N+](=O)[O-])c1)Nc1ccc(-c2nnc(-c3ccco3)o2)cc1 | 45% (active)
34 | CCNc1nc(NCC)n2c(SCC(=O)c3ccc(C(C)(C)C)cc3)nnc2n1 | 36% (active)
35 | O=C(O)c1ccc(C(=O)c2ccc([N+](=O)[O-])cc2)cc1 | inactive
36 | CC(C)N(C(=O)Cn1c(Cl)nc2c1c(=O)n(C)c(=O)n2C)c1ccccc1 | inactive
37 | COc1ccc(-c2cc(C(=O)Nc3cccnc3)c3ccccc3n2)cc1 | inactive
38 | COc1c(F)ccc(-c2nc(C(C)C)nn2-c2ccccn2)c1F | inactive
39 | CCOc1ccc(NS(=O)(=O)c2ccc(Cl)cc2)cc1 | inactive
40 | CN(C)CCCN1C(=O)C(=O)C(=C(O)c2ccc(F)cc2)C1c1ccncc1 (centres undefined) | inactive
41 | O=C(NC1CCCCC1)N1CCC(n2cc(-c3ccccn3)nn2)CC1 | inactive
42 | CCOc1ccc(C(=O)NC2CC(=O)N(c3ccc(OCC)cc3)C2)cc1 (centres undefined) | inactive
43 | N#CC(C(=O)Nc1cccc(C(F)(F)F)c1)=C1CCCCCC1 | inactive
44 | O=C(c1cccc(I)c1)n1nnc2ccccc21 | inactive
45 | N#Cc1c(NC(=O)CCCC(=O)O)sc2c1CCCC2 | inactive
46 | O=C(Nc1ccccc1)/C(=C/c1ccc2c(c1)OCO2)NC(=O)c1ccc(Br)o1 | inactive
47 | O=C1NC(=O)/C(=C\c2ccc(-c3ccc(F)c(Cl)c3)o2)S1 | 34% (active)
48 | Cc1c(Cl)c([N+](=O)[O-])nn1CCCC(=O)Nc1cc(Cl)ccc1Cl | inactive

Row | SMILES | inhibition
49 | CCCc1nc(CN(C)C(=O)c2c(O)cccc2O)no1 | inactive
50 | O=C(O)c1cc(Br)ccc1N=Cc1nc(-c2ccccc2)oc1O | inactive
51 | COc1ccc(Nc2ccn(-c3nc(-c4ccccc4)oc3-c3ccccc3)c(=O)n2)cc1 | inactive
52 | O=C(c1ccccc1F)N1CCc2c(c(C(=O)N3CCOCC3)nn2CCCc2ccccc2)C1 | inactive
53 | CC(C)c1ccc(C(=O)NC2CC2)cc1 | inactive
54 | CCc1nc(C)ccc1OCC(=O)N1CCC2(CN(C)C(=O)O2)C1 (centres undefined) | 30% (active)
55 | Cc1ccc(-c2noc(CCC(=O)N(C)c3cc(Cl)ccc3C)n2)cc1 | inactive
56 | O=C(Cn1nc(-c2ccccc2)ccc1=O)NCCN1CCOCC1 | inactive
57 | Cc1cccc(-c2nc(N3CCCC3)c3ccccc3n2)c1 | inactive
58 | O=C(NC[C@H]1O[C@@H](CO)[C@@H](O)[C@H]1N1CCc2ccccc2C1)Nc1ccccc1 | inactive
59 | COc1cc(/C=C2\C(=O)Nc3ccc(Br)cc32)ccc1O | inactive
60 | CC1CCCC(C)N1C(=O)c1cccc2c1-c1ccccc1C2=O (centres undefined) | inactive
61 | COc1ccc2cc(-c3ccccc3NC(=O)CN)ccc2c1 | inactive
62 | O=C1CCCc2oc3c(Cl)cc(NS(=O)(=O)c4cccc5ccccc45)cc3c21 | inactive
63 | CCOc1ccc(S(=O)(=O)N=C2C=C(Nc3ccc(C)cc3)C(=O)c3ccccc32)cc1 | 91% (active)
64 | CCOc1ccc(Sc2cc(C(=O)NC3CC3)c3ccccc3n2)cc1 | inactive
65 | Cc1ccc(CNC(=O)c2ccc3nc4sc5c(c4c(=O)n3c2)CCCC5)cc1 | inactive
66 | CC(=O)Nc1ccc(S(=O)(=O)NCCNc2ccc([N+](=O)[O-])cc2Cl)cc1 | inactive
67 | O=[N+]([O-])c1cccc(-c2noc([C@@H]3C[C@@H](O)CN3Cc3ccc(C(F)(F)F)cc3)n2)c1 | inactive
68 | O=C(Nc1ccc([N+](=O)[O-])cc1Br)c1cncc(Br)c1 | 47% (active)
69 | CC1CCN(S(=O)(=O)c2ccc(Cl)c(S(=O)(=O)N3CCC(C)CC3)c2)CC1 | inactive
70 | COc1ccc(Nc2nc(Cl)nc(NCc3ccco3)n2)cc1 | inactive
71 | CCc1ccc(S(=O)(=O)N=C2C=C(Br)C(=O)c3ccccc32)cc1 | 36% (active)
72 | COc1ccc(Br)cc1C(=O)Nc1cccc(Cl)c1 | inactive

Row | SMILES | inhibition
73 | O=C(Nc1c(-c2ccc(F)cc2)nc2ccccn12)c1cccc(F)c1 | inactive
74 | Cc1ccc(-c2cc(N3CCN(S(=O)(=O)c4cc(C)c(C)cc4C)CC3)ncn2)cc1 | inactive
75 | C[C@@H](NC(=O)C1=C[C@@H](NC(=O)CS(=O)(=O)c2ccccc2)[C@@H](O)[C@H](O)C1)C(N)=O | inactive
76 | CN(Cc1ncc[nH]1)C(=O)C1CCN(Cc2ccco2)CC1 | inactive
77 | CC(=O)Nc1nonc1N1C(=N)S/C(=C\c2ccc(-c3cccc(F)c3)o2)C1=O | inactive
78 | O=S(=O)(c1ccc(Oc2ccc(Cl)cc2)cc1)c1ccc(Oc2ccc(Cl)cc2)cc1 | inactive
79 | CC(C)c1ccc(CNCCCN(C)C)cc1 | inactive
80 | Cn1c(=O)c2c(nc(Cl)n2CC(=O)NC(C)(C)C)n(C)c1=O | inactive
81 | CCOC(=O)c1c(C)n(C)c2ccc(OC(=O)c3ccc(OC)cc3)cc12 | inactive
82 | O=S(=O)(NCc1ccccc1)N1CCc2[nH]nc(C3CCC3)c2C1 | inactive
83 | CN(Cc1ccccc1)C(=O)C1(S(=O)(=O)c2ccc(Cl)cc2)CC1 | inactive
84 | COc1ccc(-c2nc3cc(N=Cc4cccc(OC)c4O)ccc3o2)cc1 | 43% (active)
85 | CC(CN1CCC(C(N)=O)CC1)c1ccccc1 (centres undefined) | inactive
86 | CSCCNC(=O)CC1C(=O)NCCN1Cc1ccccc1 (centres undefined) | inactive
87 | COc1cccc(C(=O)Nc2sc3c(c2C(N)=O)CCCCCC3)c1 | inactive
88 | CCCC(=O)c1c(OC)cc(O)c(CC)c1O | inactive
89 | COc1cc(/C=C2/C(=O)N(c3ccc(Cl)c(Cl)c3)N=C2C)cc(Br)c1O | 37% (active)
90 | CN(C)CCCn1c(-c2ccc(Cl)cc2)csc1=Nc1ccccc1 | 63% (active) and 45% (active)
91 | COc1ccccc1C(=O)N/C(=C/c1ccc2c(c1)OCO2)C(=O)Nc1cccc(C(=O)O)c1 | 39% (active)
92 | Cc1cccc(OCC(=O)Nc2ccc(-c3nc4ncccc4o3)cc2)c1 | inactive
93 | CN1CCN(CCCNC(=O)COc2ccc3c(c2)C(=O)CC(C)(C)O3)CC1 | inactive
94 | COc1ccc(Cl)cc1NC(=O)c1nn(-c2ccc(Cl)cc2)c(=O)c2ccccc12 | inactive
